# Results from publication PMC7862700, “An all-to-all approach to the identification of sequence-specific readers for epigenetic DNA modifications on cytosine”.
# How the values were obtained:
# Assay in all cases: DAPPL (digital affinity profiling via proximity ligation, sequencing); 10 mM Tris-HCl pH 7.5, 50 mM NaCl, 1 mM DTT, 4% glycerol, room temperature, 30 min; GST-TFs on glutathione beads, 16-mer random dsDNA library, 0.1% formaldehyde crosslink after washing; high values mean tight binding
# Settings in all cases: protein: recombinant; tags: N-terminal GST; dsDNA, one strand shown
# ETV2 = molecular target: T1, ETV2 (Homo sapiens, UniProt O00321 1-342)
# T1 sequence: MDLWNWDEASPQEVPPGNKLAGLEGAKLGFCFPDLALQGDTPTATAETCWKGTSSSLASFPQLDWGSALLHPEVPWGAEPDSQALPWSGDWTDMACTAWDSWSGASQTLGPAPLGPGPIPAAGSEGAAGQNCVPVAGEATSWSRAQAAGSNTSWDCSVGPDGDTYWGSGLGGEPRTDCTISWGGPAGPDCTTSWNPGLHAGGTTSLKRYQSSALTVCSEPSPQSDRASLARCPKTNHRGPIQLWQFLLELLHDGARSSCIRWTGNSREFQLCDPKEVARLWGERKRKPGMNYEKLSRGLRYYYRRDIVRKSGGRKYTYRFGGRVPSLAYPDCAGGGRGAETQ
# Method in brief: (§1)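 A tag-only sample was pooled with DNA-barcoded human transcription factors that had been expressed in yeast as GST fusions and captured on glutathione beads. The pools were incubated for 30 min at room temperature with 200 nmole of a random double-stranded 16-mer DNA library in Tris/NaCl/DTT/glycerol buffer, then washed, crosslinked with 0.1% formaldehyde, proximity-ligated (BsaI/T4 ligase, 1 h, 37 °C), PCR-amplified and sequenced on an Illumina NextSeq500. Binding signal is each hexamer's read frequency for a factor divided by its frequency for the tag-only sample.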
# ELF3 = molecular target: T2, ELF3 (Homo sapiens, UniProt P78545 1-371)
# T2 sequence: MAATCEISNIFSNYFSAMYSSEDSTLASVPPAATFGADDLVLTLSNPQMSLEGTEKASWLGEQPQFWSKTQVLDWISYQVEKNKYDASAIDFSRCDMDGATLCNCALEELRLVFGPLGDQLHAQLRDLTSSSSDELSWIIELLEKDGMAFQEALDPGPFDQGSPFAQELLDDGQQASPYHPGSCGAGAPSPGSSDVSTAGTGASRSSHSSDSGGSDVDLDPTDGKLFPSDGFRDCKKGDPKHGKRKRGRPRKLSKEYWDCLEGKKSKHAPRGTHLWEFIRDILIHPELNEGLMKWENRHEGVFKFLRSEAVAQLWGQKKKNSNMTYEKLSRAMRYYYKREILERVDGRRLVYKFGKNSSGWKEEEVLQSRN
# Method in brief: as §1
# ETV1 = ETV1 (Homo sapiens, UniProt P50549 1-477)
# ETV1, sequence (P50549 whole entry): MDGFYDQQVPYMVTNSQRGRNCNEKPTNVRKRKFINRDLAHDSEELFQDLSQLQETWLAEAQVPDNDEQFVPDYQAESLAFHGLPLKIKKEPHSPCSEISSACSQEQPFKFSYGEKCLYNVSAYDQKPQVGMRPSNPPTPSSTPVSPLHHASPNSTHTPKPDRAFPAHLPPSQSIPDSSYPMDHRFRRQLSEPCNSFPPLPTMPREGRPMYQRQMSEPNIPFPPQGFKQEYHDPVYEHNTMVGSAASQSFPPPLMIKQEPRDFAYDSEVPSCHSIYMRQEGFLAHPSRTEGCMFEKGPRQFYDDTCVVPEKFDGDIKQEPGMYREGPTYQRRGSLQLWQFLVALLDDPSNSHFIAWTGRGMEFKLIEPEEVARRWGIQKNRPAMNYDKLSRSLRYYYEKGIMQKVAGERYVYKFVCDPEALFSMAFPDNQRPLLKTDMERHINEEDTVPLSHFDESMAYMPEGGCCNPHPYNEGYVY
# Method in brief: as §1
# ERF = molecular target: T3, ERF (Homo sapiens, UniProt P50548 1-548)
# T3 sequence: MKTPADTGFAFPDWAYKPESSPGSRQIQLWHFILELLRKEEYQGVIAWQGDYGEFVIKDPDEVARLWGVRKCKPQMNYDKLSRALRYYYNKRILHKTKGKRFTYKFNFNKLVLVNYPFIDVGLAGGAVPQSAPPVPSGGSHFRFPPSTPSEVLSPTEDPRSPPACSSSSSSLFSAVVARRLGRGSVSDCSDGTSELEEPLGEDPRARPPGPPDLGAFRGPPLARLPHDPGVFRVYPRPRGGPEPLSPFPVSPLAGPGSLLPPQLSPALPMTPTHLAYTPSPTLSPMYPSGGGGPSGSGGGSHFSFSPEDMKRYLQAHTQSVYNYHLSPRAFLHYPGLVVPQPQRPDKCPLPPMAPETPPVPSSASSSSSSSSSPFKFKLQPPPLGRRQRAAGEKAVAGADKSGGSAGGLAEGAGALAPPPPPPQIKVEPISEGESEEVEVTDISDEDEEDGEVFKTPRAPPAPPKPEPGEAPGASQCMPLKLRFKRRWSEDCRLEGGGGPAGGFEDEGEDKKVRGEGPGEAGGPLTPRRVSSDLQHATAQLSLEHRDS
# Method in brief: as §1
# ETV3L = molecular target: T4, ETV3L (Homo sapiens, UniProt Q6ZN32 1-361)
# T4 sequence: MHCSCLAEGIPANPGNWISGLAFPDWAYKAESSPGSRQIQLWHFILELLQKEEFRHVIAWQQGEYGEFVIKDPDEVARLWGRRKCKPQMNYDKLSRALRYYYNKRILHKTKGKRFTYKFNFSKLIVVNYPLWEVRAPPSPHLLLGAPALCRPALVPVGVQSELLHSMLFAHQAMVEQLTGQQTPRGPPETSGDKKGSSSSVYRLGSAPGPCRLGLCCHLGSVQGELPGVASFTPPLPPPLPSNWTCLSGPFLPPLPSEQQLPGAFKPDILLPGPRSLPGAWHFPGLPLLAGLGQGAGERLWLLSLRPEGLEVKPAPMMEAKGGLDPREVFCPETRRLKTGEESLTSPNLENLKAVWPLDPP
# Method in brief: as §1
# ETS2 = molecular target: T5, ETS2 (Homo sapiens, UniProt P15036 1-469)
# T5 sequence: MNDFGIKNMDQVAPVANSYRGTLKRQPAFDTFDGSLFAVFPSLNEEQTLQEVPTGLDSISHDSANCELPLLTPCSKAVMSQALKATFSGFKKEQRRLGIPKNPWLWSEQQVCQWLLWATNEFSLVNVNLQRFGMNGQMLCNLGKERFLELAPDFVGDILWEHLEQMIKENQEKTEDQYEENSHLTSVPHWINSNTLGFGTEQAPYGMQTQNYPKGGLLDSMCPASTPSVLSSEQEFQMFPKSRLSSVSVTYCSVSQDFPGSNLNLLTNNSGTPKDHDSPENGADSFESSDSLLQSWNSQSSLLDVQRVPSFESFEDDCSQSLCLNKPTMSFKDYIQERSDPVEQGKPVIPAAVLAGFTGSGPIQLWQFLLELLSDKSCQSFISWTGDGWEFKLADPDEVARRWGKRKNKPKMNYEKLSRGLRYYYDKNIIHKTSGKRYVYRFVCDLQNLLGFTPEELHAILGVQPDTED
# Method in brief: as §1
# SPDEF = molecular target: T6, SPDEF (Homo sapiens, UniProt O95238 1-335)
# T6 sequence: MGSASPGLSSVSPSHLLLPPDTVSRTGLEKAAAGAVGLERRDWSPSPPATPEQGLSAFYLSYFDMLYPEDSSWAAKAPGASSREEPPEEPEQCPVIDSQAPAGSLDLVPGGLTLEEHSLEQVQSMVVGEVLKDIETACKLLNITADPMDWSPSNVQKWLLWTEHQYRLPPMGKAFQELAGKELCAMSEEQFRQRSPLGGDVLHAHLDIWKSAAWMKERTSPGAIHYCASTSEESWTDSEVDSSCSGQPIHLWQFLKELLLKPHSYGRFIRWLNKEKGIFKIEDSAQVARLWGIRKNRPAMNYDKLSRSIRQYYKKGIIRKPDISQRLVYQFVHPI
# Method in brief: as §1
# ETV7 = molecular target: T7, ETV7 (Homo sapiens, UniProt Q9Y603 1-341)
# T7 sequence: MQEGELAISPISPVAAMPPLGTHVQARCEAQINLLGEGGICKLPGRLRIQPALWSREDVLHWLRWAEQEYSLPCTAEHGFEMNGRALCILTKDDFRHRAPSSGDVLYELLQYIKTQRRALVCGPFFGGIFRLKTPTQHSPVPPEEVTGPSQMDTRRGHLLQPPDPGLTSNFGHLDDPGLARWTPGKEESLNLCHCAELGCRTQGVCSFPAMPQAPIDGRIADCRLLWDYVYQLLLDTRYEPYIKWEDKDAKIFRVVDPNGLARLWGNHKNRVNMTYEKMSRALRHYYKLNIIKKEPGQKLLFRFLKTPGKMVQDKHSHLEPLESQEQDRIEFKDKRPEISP
# Method in brief: as §1
# ETV3 = molecular target: T8, ETV3 (Homo sapiens, UniProt P41162-2 1-143)
# T8 sequence: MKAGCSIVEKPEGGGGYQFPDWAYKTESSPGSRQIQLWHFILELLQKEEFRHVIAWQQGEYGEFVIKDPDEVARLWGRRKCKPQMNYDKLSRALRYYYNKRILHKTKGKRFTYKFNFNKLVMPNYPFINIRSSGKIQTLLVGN
# Method in brief: as §1
# ETV6 = ETV6 (Homo sapiens, UniProt P41212 1-452)
# ETV6, sequence (P41212 whole entry): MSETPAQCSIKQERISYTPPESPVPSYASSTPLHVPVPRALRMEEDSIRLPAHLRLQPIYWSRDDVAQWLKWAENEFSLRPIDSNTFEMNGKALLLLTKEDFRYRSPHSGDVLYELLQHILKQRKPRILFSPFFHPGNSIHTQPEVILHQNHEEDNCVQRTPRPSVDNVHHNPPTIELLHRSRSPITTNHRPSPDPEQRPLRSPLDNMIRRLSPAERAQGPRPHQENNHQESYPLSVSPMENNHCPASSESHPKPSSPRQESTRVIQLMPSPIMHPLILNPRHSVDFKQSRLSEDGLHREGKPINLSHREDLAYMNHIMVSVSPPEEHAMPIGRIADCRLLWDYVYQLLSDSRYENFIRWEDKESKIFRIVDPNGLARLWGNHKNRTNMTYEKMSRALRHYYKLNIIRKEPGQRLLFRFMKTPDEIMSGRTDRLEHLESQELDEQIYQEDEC
# Method in brief: as §1
sequence,measurement,setting,value
ACGACC,binding signal,ETV2,"1.34 fold enrichment (6-mer frequency, TF over GST control)"
same,binding signal,ELF3,"1.25 fold enrichment (6-mer frequency, TF over GST control)"
same,binding signal,ETV1,"1.2 fold enrichment (6-mer frequency, TF over GST control)"
same,binding signal,ERF,"1.11 fold enrichment (6-mer frequency, TF over GST control)"
same,binding signal,ETV3L,"1.18 fold enrichment (6-mer frequency, TF over GST control)"
same,binding signal,ETS2,"1.15 fold enrichment (6-mer frequency, TF over GST control)"
same,binding signal,SPDEF,"1.2 fold enrichment (6-mer frequency, TF over GST control)"
same,binding signal,ETV7,"1.18 fold enrichment (6-mer frequency, TF over GST control)"
same,binding signal,ETV3,"1.24 fold enrichment (6-mer frequency, TF over GST control)"
same,binding signal,ETV6,"1.19 fold enrichment (6-mer frequency, TF over GST control)"
